Laboratory results: the supplement of paper PMC8728848
This is one part of a sample in which the strongest signals are shown more often than they occur.

How the values were obtained:
Experiment in all cases: glycan array binding signal (z-score within array); higher = stronger binding
Details in all cases: glycan notation: IUPAC condensed, linker removed
[1] = biological target: Fuc(a1-2)Gal(b1-4)GlcNAc(b1-3)Gal(b1-4)GlcNAc(b1-2)Man(a1-3)[Fuc(a1-2)Gal(b1-4)GlcNAc(b1-3)Gal(b1-4)GlcNAc(b1-2)Man(a1-6)]Man(b1-4)GlcNAc(b1-4)GlcNAc
Summary of the method: (§1)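 Columns mapping to the same glycan were averaged after glycan names were converted to IUPAC-condensed notation. The data come from 3228 arrays in the Consortium for Functional Glycomics database, limited to those with an available protein sequence. Binding is reported as a within-array Z-score averaged across arrays of one protein sequence and across linkers.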

[2] = biological target: Fuc(a1-2)Gal3S(b1-4)GlcNAc
Summary of the method: as §1

[3] = biological target: Fuc(a1-2)Gal6S(b1-3)GlcNAc6S
Summary of the method: as §1

[4] = biological target: Fuc(a1-2)[GalNAc(a1-3)]Gal(b1-3)GlcNAc(b1-6)GalNAc
Summary of the method: as §1

[5] = biological target: Fuc(a1-3)[Gal(b1-4)]GlcNAc(b1-6)[Gal(b1-3)GlcNAc(b1-3)]Gal(b1-4)Glc
Summary of the method: as §1

[6] = biological target: Fuc(a1-3)[Gal(b1-4)]GlcNAc6S
Summary of the method: as §1

[7] = biological target: Gal(a1-3)Gal(b1-3)GlcNAc(b1-6)GalNAc
Summary of the method: as §1

[8] = biological target: Gal(a1-3)Gal(b1-4)GlcNAc(b1-3)GalNAc
Summary of the method: as §1

[9] = biological target: Gal(b1-3)GlcNAc(b1-2)Man
Summary of the method: as §1

[10] = biological target: Gal(b1-3)GlcNAc(b1-6)Gal(b1-4)GlcNAc
Summary of the method: as §1

[11] = biological target: Gal(b1-3)GlcNAc6S
Summary of the method: as §1

[12] = biological target: Gal(b1-3)[Neu5Ac(a2-6)]GalNAc
Summary of the method: as §1

[13] = biological target: Gal(b1-4)Glc6S
Summary of the method: as §1

[14] = biological target: Gal(b1-4)GlcNAc(b1-2)Man
Summary of the method: as §1

[15] = biological target: Gal(b1-4)GlcNAc(b1-2)[Gal(b1-4)GlcNAc(b1-6)]Man(a1-6)[GlcNAc(b1-4)][Gal(b1-4)GlcNAc(b1-2)Man(a1-3)]Man(b1-4)GlcNAc(b1-4)GlcNAc
Summary of the method: as §1

[16] = biological target: Gal(b1-4)GlcNAc(b1-3)Gal(b1-3)GalNAc
Summary of the method: as §1

[17] = biological target: Gal(b1-4)GlcNAc(b1-3)Gal(b1-4)GlcNAc(b1-3)Gal(b1-4)GlcNAc(b1-3)Gal(b1-4)GlcNAc(b1-2)Man(a1-3)[Gal(b1-4)GlcNAc(b1-3)Gal(b1-4)GlcNAc(b1-3)Gal(b1-4)GlcNAc(b1-3)Gal(b1-4)GlcNAc(b1-2)Man(a1-6)]Man(b1-4)GlcNAc(b1-4)[Fuc(a1-6)]GlcNAc
Summary of the method: as §1

[18] = biological target: Gal3S(b1-4)[Fuc(a1-3)]Glc6S
Summary of the method: as §1

[19] = biological target: Gal3S(b1-4)[Fuc(a1-3)]GlcNAc6S
Summary of the method: as §1

[20] = biological target: Gal4S6S(b1-4)GlcNAc
Summary of the method: as §1

[21] = biological target: Gal6S(b1-3)GlcNAc6S
Summary of the method: as §1

[22] = biological target: GalNAc3S(b1-4)[Fuc(a1-3)]GlcNAc
Summary of the method: as §1

[23] = biological target: GalNAc4S6S(b1-4)GlcNAc
Summary of the method: as §1

[24] = biological target: Glc(a1-4)Glc
Summary of the method: as §1

[25] = biological target: Glc(b1-6)Glc
Summary of the method: as §1

[26] = biological target: GlcA(b1-3)Gal
Summary of the method: as §1

[27] = biological target: GlcNAc(a1-4)Gal(b1-4)GalNAc
Summary of the method: as §1

[28] = biological target: GlcNAc6S(b1-3)Gal(b1-4)GlcNAc
Summary of the method: as §1

[29] = biological target: Kdn(a2-6)Gal(b1-4)GlcNAc
Summary of the method: as §1

[30] = biological target: Man(a1-2)Man(a1-2)Man(a1-6)[Man(a1-3)]Man
Summary of the method: as §1

[31] = biological target: Man(a1-2)Man(a1-3)[Man(a1-2)Man(a1-6)]Man(a1-6)[Man(a1-2)Man(a1-2)Man(a1-3)]Man
Summary of the method: as §1

[32] = biological target: Man(a1-2)Man(a1-6)[Man(a1-3)]Man(a1-6)[Man(a1-2)Man(a1-2)Man(a1-3)]Man(b1-4)GlcNAc(b1-4)GlcNAc
Summary of the method: as §1

[33] = biological target: Man(a1-3)[Man(a1-6)]Man(a1-6)[Man(a1-3)]Man(b1-4)GlcNAc(b1-4)GlcNAc
Summary of the method: as §1

[34] = biological target: Man(a1-3)[Man(a1-6)]Man(b1-4)GlcNAc(b1-4)GlcNAc
Summary of the method: as §1

[35] = biological target: Neu5Ac(a2-3)Gal(b1-3)GlcNAc(b1-2)Man
Summary of the method: as §1

[36] = biological target: Neu5Ac(a2-3)Gal(b1-3)[GlcNAc(b1-6)]GalNAc
Summary of the method: as §1

[37] = biological target: Neu5Ac(a2-3)Gal(b1-3)]Neu5Ac(a2-3)Gal(b1-4)]GlcNAc
Summary of the method: as §1

[38] = biological target: Neu5Ac(a2-3)Gal(b1-4)GlcNAc(b1-3)Gal(b1-4)GlcNAc(b1-3)Gal(b1-4)GlcNAc
Summary of the method: as §1

[39] = biological target: Neu5Ac(a2-3)Gal(b1-4)GlcNAc(b1-6)GalNAc
Summary of the method: as §1

[40] = biological target: Neu5Ac(a2-3)GalNAc
Summary of the method: as §1

[41] = biological target: Neu5Ac(a2-6)Gal(b1-4)GlcNAc(b1-2)Man(a1-6)[Man(a1-3)]Man(b1-4)GlcNAc(b1-4)GlcNAc
Summary of the method: as §1

[42] = biological target: Neu5Ac(a2-6)Gal(b1-4)GlcNAc(b1-3)Gal(b1-3)GlcNAc
Summary of the method: as §1

[43] = biological target: Neu5Ac(a2-6)Gal(b1-4)GlcNAc(b1-3)Gal(b1-4)GlcNAc(b1-3)Gal(b1-4)GlcNAc
Summary of the method: as §1

[44] = biological target: Neu5Ac(a2-6)Gal(b1-4)GlcNAc(b1-3)Gal(b1-4)GlcNAc(b1-3)GalNAc
Summary of the method: as §1

[45] = biological target: Neu5Ac(a2-6)Gal(b1-4)GlcNAc(b1-3)GalNAc
Summary of the method: as §1

[46] = biological target: Neu5Ac(a2-6)Gal(b1-4)GlcNAc(b1-6)[Gal(b1-3)GlcNAc(b1-3)]Gal(b1-4)Glc
Summary of the method: as §1

[47] = biological target: Neu5Ac(a2-6)GalNAc(b1-4)GlcNAc
Summary of the method: as §1

[48] = biological target: Neu5Ac(a2-8)Neu5Ac(a2-3)Gal(b1-3)GalNAc(b1-4)[Neu5Ac(a2-3)]Gal(b1-4)Glc
Summary of the method: as §1

[49] = biological target: Neu5Ac(a2-8)Neu5Ac(a2-3)[GalNAc(b1-4)]Gal(b1-4)Glc
Summary of the method: as §1

[50] = biological target: Neu5Ac(a2-8)Neu5Ac(a2-8)Neu5Ac
Summary of the method: as §1

[51] = biological target: Neu5Gc(a2-6)GalNAc
Summary of the method: as §1

B1: PhypaEULS3 (Physcomitrella patens) (protein)
chain: MLPVRLHCKADPNFNLAAVPGQGPVMVPFSPNDDFQVWYKDVTMSTRVKDETGSSAFSLINKATGQALRHAPEDLAQCLLADYDSNALDQTVLWTMSEDMGQGYCCIRLASQITRNLDVFRGDKKSGGVKEGSPVITFAWKKQDNQIWKMITAILEQKLISEEDLNSAVDHHHHHH
glycan array binding signal (z-score) [1]: 0.946 | glycan array binding signal (z-score) [2]: -0.262 | glycan array binding signal (z-score) [3]: 3.08 | glycan array binding signal (z-score) [4]: 0.713 | glycan array binding signal (z-score) [5]: 2.22 | glycan array binding signal (z-score) [6]: -0.239 | glycan array binding signal (z-score) [7]: 0.611 | glycan array binding signal (z-score) [8]: 3.21 | glycan array binding signal (z-score) [9]: 0.702 | glycan array binding signal (z-score) [10]: 1.01 | glycan array binding signal (z-score) [11]: 1.42 | glycan array binding signal (z-score) [12]: -0.203 | glycan array binding signal (z-score) [13]: 0.095 | glycan array binding signal (z-score) [14]: 1.11 | glycan array binding signal (z-score) [15]: -0.969 | glycan array binding signal (z-score) [16]: 2.27 | glycan array binding signal (z-score) [17]: -0.557 | glycan array binding signal (z-score) [18]: 0.258 | glycan array binding signal (z-score) [19]: 2.66 | glycan array binding signal (z-score) [20]: -0.245 | glycan array binding signal (z-score) [21]: 4.14 | glycan array binding signal (z-score) [22]: -0.804 | glycan array binding signal (z-score) [23]: 2.6 | glycan array binding signal (z-score) [24]: -0.811 | glycan array binding signal (z-score) [25]: -1.38 | glycan array binding signal (z-score) [26]: -1.49 | glycan array binding signal (z-score) [27]: -1.15 | glycan array binding signal (z-score) [28]: 1.26 | glycan array binding signal (z-score) [29]: 0.671 | glycan array binding signal (z-score) [30]: 0.733 | glycan array binding signal (z-score) [31]: -0.367 | glycan array binding signal (z-score) [32]: 2.25 | glycan array binding signal (z-score) [33]: -0.185 | glycan array binding signal (z-score) [34]: 0.192 | glycan array binding signal (z-score) [35]: -0.422 | glycan array binding signal (z-score) [36]: 3.83 | glycan array binding signal (z-score) [37]: 0.062 | glycan array binding signal (z-score) [38]: 0.343 | glycan array binding signal (z-score) [39]: 2.29 | glycan array binding signal (z-score) [40]: -0.098 | glycan array binding signal (z-score) [41]: -0.347 | glycan array binding signal (z-score) [42]: 0.4 | glycan array binding signal (z-score) [43]: 0.398 | glycan array binding signal (z-score) [44]: 0.528 | glycan array binding signal (z-score) [45]: 0.678 | glycan array binding signal (z-score) [46]: 0.339 | glycan array binding signal (z-score) [47]: 0.235 | glycan array binding signal (z-score) [48]: -0.561 | glycan array binding signal (z-score) [49]: -0.005 | glycan array binding signal (z-score) [50]: -0.561 | glycan array binding signal (z-score) [51]: 2.46
